From PubChem
TDP1 block: inhibitors of human tyrosyl-DNA phosphodiesterase TDP1; Q9NUW8; Potency, µM (titrated, usually from 130 µM), inactives show at the highest dose activity change, negative = inhibition, hits mostly inhibitors; actives 0.28% (n = 350,000); recombinant TDP1, AlphaScreen DNA substrate cleavage; further: potency means the concentration at half of the fitted maximal effect; nearly all actives have a fitted effect of over 40% in size
Target sequence (Q9NUW8 whole entry, looked up): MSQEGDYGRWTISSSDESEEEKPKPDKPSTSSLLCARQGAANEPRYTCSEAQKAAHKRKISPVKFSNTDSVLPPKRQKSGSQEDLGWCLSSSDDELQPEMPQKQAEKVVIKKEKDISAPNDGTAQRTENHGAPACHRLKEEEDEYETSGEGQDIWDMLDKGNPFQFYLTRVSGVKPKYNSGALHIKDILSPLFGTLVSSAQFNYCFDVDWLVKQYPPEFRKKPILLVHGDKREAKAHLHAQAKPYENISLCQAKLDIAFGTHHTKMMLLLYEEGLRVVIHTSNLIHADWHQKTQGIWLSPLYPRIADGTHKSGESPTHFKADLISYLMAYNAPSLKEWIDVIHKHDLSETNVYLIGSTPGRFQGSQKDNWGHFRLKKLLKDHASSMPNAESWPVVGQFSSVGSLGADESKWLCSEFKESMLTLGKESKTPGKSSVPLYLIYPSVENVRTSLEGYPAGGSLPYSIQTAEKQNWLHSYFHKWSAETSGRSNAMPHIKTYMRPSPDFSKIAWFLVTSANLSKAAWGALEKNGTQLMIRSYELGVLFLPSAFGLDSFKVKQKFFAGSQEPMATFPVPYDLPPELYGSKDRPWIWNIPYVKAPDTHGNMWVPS
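Compounds were preincubated with Tdp1 (1 nM final) for 15 min at room temperature before substrate (15 nM final) started a 5 min reaction; beads (10 ug/ml final) were then added for 10 min before AlphaScreen detection.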
IL1B secr inh: blocks inflammasome-driven IL-1 beta release | THP-1 LPS/ATP IL-1B secretion, AlphaLISA, 16 h; active compounds read low | activity change, % at 57.5 µM | actives 4.7% (n = 360,000) | AID 743279; in the data active means activity change below about -50%; inconclusive means mostly about -30% to -49%
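Secreted IL-1B measured by AlphaLISA bead assay after 16 h compound exposure of THP-1 cells; compounds (final up to 57.5 uM) added 1 h before LPS (250 ng/mL) and ATP (1.25 mM) stimulation; lower signal means less secretion.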
Six1-Eya2 blk: Six1/Eya2 interaction inhibition; actives 0.56% (n = 360,000); AlphaScreen GST-Six1/His-Eya2 binding, biochemical; active compounds read low; activity change, % (no concentration beside the values); in the data active means activity change below about -65%; inconclusive means mostly about -30% to -63%
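Six1/Eya2 binding was read as AlphaScreen signal after compounds were pinned into GST-Six1 plus His-tagged Eya2 (5X stock 250/500 nM) in pH 8.0 Tris/NaCl/TCEP buffer, beads added, then incubated 1 h, 37 C, dark.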
TDP1 cell noCPT: qHTS for Inhibitors of human tyrosyl-DNA phosphodiesterase 1 (TDP1): qHTS in cells in absence of CPT; AID 686978, 2013; DT40 Tdp1-/- hTDP1 cells, no CPT, ATP luminescence, 48 h; actives 15% (n = 420,000); Potency, µM (top dose mostly 46.2 µM), without a hit: at the top dose activity change, negative = growth inhibition, actives largely listed as inhibitors; further: potency means the concentration at half of the fitted maximal effect; nearly all actives have a fitted effect of over 55% in size
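Stably hTDP1-transfected Tdp1-null chicken DT40 cells were treated with library compounds minus camptothecin and grown for at least 48 hr at 37 °C, after which cellular ATP was quantified by luminescence.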
DT40 TDP1 CPT: growth inhibition of DT40 Tdp1-/-;hTDP1 cells with camptothecin (screen for TDP1 inhibitors); chicken DT40 Tdp1-/-;hTDP1 cells + 20 nM CPT, ATP luminescence, 48 h; Potency, µM (titrated, usually from 46.2 µM), for the others: at the highest dose activity change, negative = growth inhibition, hits mostly inhibitors; actives 12% (n = 420,000); further: potency means the concentration at half of the fitted maximal effect; nearly all actives have a fitted effect of over 55% in size
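Cell growth measured by CellTiter-Glo luminescence after a minimum 48 h, 37 C compound exposure with 20 nM CPT in Tdp1-knockout DT40 cells stably expressing hTDP1, seeded 400/well; qHTS titration format.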
CtBP-E1A blk: inhibitors of CtBP/E1A interaction; AlphaScreen GST-E1A/His-CtBP binding, 1536-well; active compounds read low; activity change, % (concentration not given with the values); actives 0.49% (n = 340,000); in the data active means activity change below about -65%; inconclusive means mostly about -30% to -63%
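In 5 uL wells, 23 nL compound meets equimolar GST-E1A and His-CtBP (5X stock 125 nM each) for 2 h, 37 °C. Beads (5X, 50 ug/mL) then 1 h, 37 °C, dark.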
* hit, by the source's call; ? = inconclusive; nt = no result shown; ! = repeats disagree; [ ] = another dose, or the depositor's remark. A selection: hits, their analogues and other compounds. The true share with any hit is near 18%. Unless noted, the call rests on the fitted dose curve; in most records, active means well fitted curve in the direction sought with a large enough effect; inconclusive means small, poorly fitted or top-dose-only effect, or another doubt; inactive means no such curve, though single readings can be large; an effect the other way counts as inactive or inconclusive. On the % scale 0 is the no-effect control and ±100 the full control effect.

SMILES	TDP1 block	IL1B secr inh	Six1-Eya2 blk	TDP1 cell noCPT	DT40 TDP1 CPT	CtBP-E1A blk
O=C(Cc1ccc([N+](=O)[O-])cc1)N1CCN(Cc2ccc3c(c2)OCO3)CC1	1%	nt	-2	-20%	1%	-1
COc1ccc2c3c1O[C@H]1C(=O)CC[C@@]4(O)C(C2)N(CC2CC2)CCC314 (some centres undefined)	-2%[56.1 µM]	nt	nt	nt	nt	nt
CC1CC(Cl)CCC1C(=O)OC(C)(C)C (centres undefined)	5%	nt	nt	10%	11%	nt
O=C1CN=C(c2cccs2)c2c(sc3c2CCCC3)N1	6%	29	-3	?	16µM*	-5
O=C(C1CC(=O)N(C2CCCCC2)C1)N1CCC2(CC1)OCCO2 (centres undefined)	6%	16	-1	-20%	-3%	-1
O=C(O[C@H]1CN2CCC1CC2)N1CCc2ccccc2[C@@H]1c1ccccc1	nt	nt	nt	21µM*	?	nt
COc1ccc(C2NCc3ccccc3-n3cccc32)cc1 (centres undefined)	7%	?	?	?	?	-12
CC1(C)S[C@@H]2[C@H](N3C(=O)C(c4ccccc4)NC3(C)C)C(=O)N2[C@H]1C(=O)O (some centres undefined)	nt	nt	nt	-13%	3%	nt
CC1CC(C)CN(S(=O)(=O)c2ccc3c(c2)oc(=O)n3CC(=O)NCc2cccnc2)C1 (centres undefined)	6%	-14	-3	?	?	8
CC(C)(C)[C@]1(O)C[C@@H]2OC(=O)C[C@@]23C(=O)O[C@@H]2OC(=O)[C@@H](O)C213 (some centres undefined)	0%	21	1	2%	-2%	0
CN1Cc2c(ccc3c2OCO3)C2C(O)Cc3cc4c(cc3C21)OCO4 (centres undefined)	11%	nt	nt	1.9µM*	2.7µM*	nt
COc1cc(CN=C(C)c2c(O)n(C3CCCCC3)c(=O)[nH]c2=O)cc(OC)c1	-2%	-23	-5	23µM*	?	1
CCOP(=O)(OCC)C(NS(=O)(=O)c1ccccc1)C(Cl)(Cl)Cl (centres undefined)	0%	9	7	-20%	1%	-5
Cc1[nH]c2ccccc2c1CN1CCCCC1	nt	-11	-9	3.7µM*	1.6µM*	-1
COc1ccc(CN2C(=O)NC(=O)/C(=C/c3ccc([N+](=O)[O-])s3)C2=O)cc1	5%	10	?	4.6µM*	10µM*	?
Nc1ccc2cc(Br)ccc2c1	2%	?	-7	-26%	-14%	7
O=C(c1ccc(Cl)cc1)C1CCCN(C2CCSCC2)C1 (centres undefined)	2%	-6	4	?	4%	-8
O=C(O)CCCO	nt	nt	nt	-22%[92.5 µM]	16%[92.5 µM]	nt
C(=C/c1ccccc1)/CN1CCN(CCOC(c2ccccc2)c2ccccc2)CC1	20%[56.1 µM]	nt	nt	12µM*	6.7µM*	nt
COc1cccc(N2C(=O)NC(=O)C3(Cc4cc(C)ccc4N(C)C3)C2=O)c1 (centres undefined)	7%	2	0	?	?	7
Cc1nn(Cc2ccccc2)c(C)c1C(=O)OCC(=O)Nc1cccc(S(N)(=O)=O)c1	5%	-10	21	-5%	11%	2
COC(=O)C1=C(c2ccccc2OCc2ccccc2)C[C@@H]2CC[C@H]1N2C(=O)NCCCOC(C)C	-1%	9	-1	?	16µM*	2
O=C(N/N=C/c1c(O)n(CCc2ccccc2)c(=O)[nH]c1=O)c1ccccc1O	10%	29	?	-20%	-26%	nt
CN1[C@@H](CC(=O)c2ccccc2)CCC[C@H]1C[C@H](O)c1ccccc1	7%	-18	3	21µM*!	24µM*!	9
COc1cc(CC2(CCc3ccncc3)C(=O)N(C)C(=O)N(C)C2=O)cc(OC)c1OC	nt	3	19	1%	4%	0
SMILES	TDP1 block	IL1B secr inh	Six1-Eya2 blk	TDP1 cell noCPT	DT40 TDP1 CPT	CtBP-E1A blk
O=C1NC(=O)N(Cc2ccc(F)cc2)C(=O)/C1=C\c1ccc([N+](=O)[O-])s1	4%	-7	?	8.2µM*	13µM*	-10
Cc1ccc(-n2c(O)c(/C=N/c3ncc(Br)cc3Br)c(=O)[nH]c2=O)cc1	-3%	6	-1	9.2µM*	?	2
C=CC(=O)OC	6%	nt	nt	nt	nt	nt
COc1cccc(OC)c1C(=O)Nc1nc(N)n(-c2ccccc2)n1	2%	-21	2	-1%	2%	-4
O=[N+]([O-])c1ccc(NCCCN2CCOCC2)nc1	2%	13	-1	-4%	7%	-1
COc1cc(C2Nc3c(C)cc(C)cc3-c3cc(C)nn32)cc(OC)c1O (centres undefined)	2%	nt	nt	4.1µM*	5.8µM*	nt
CC/C(=N\Nc1ccccc1)c1c(O)n(C)c(=O)n(C)c1=O	11%	49	10	?	?	-7
COc1ccc(CC(C)NCCC(c2ccccc2)c2ccccc2)cc1 (centres undefined)	6%	-71*	3	16µM*	13µM*	nt
COC(=O)C1=C(c2ccc(F)cc2OCc2ccccc2)C[C@@H]2CC[C@H]1N2C(=O)NCc1cccc(C(F)(F)F)c1	0%	-59*	-3	18µM*	?	-4
COc1ccc(-n2cnc3cc(C(=O)N4CCC5(CC4)OCCO5)ccc32)cc1	0%	55	1	2.6µM*	8.2µM*	nt
CC12CCC(=O)C=C1CC(N1CC1)C1C2CCC2(C)C(O)CCC12 (centres undefined)	nt	-3	8	2.6µM*	1.8µM*	-8
CCCC[N+]12CCC(CC1)C(=C(c1ccccc1)c1ccccc1)C2	4%	-4	10	4.1µM*	4.6µM*	3
CCC(=NCc1ccc2c(c1)OCO2)c1c(O)n(C)c(=O)n(C)c1=O	2%	-26	?	21µM*	?	?
